In PubChem BioAssay (EPA / NIEHS):
Records with an inconclusive call do not appear. The source made the active and inactive calls. Rule for the calls, unless noted: active = hit-call score of the fitted dose curve at least 0.9, where 1 is the maximum; inactive = score below 0.9.

Key:
[1] = molecular target: Paired box protein Pax-6 (Homo sapiens) (UniProt P26367); test: ATG_Pax6_CIS: Attagene CIS-FACTORIAL HepG2 Assay for human Paired Box 6 (PAX6) (AID 2282956); details: HepG2 CIS-FACTORIAL PAX6 reporter transcription, RNA readout; actives raise or lower the signal
Chain of Paired box protein Pax-6 (Homo sapiens) (P26367 whole entry, looked up): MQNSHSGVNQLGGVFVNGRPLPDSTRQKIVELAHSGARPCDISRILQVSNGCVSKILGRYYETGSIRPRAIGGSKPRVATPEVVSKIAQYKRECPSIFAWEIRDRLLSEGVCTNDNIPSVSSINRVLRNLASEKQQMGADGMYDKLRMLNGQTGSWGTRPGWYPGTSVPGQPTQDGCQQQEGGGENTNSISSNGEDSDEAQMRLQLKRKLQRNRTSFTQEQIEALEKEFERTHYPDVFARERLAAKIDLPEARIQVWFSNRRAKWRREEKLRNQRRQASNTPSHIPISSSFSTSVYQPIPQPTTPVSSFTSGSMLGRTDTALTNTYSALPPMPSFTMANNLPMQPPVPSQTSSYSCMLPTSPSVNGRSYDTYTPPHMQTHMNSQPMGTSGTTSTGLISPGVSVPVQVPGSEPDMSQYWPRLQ
How it was run: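 Fluorescent RT-PCR products separated by capillary electrophoresis report PAX6-linked promoter mRNA in HepG2 cells 24 h post-dose. Curves fitted bidirectionally, DMSO as negative control.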

[2] = ATG_RORE_CIS: Attagene CIS-FACTORIAL HepG2 Assay for human RAR-related Orphan Receptor Element (RORE) (AID 2282959); details: HepG2 Attagene cis-factorial RORE reporter, mRNA; actives raise or lower the signal
How it was run: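 Transiently transfected HepG2 reporter cells were treated 24 h. Reporter transcripts were detected by RT-PCR and capillary electrophoresis, with bidirectional fitting against DMSO.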

[3] = ATG_Sox_CIS: Attagene CIS-FACTORIAL HepG2 Assay for human SRY-box transcription factor (SOX) (AID 2282960); details: HepG2 Attagene cis-factorial SOX reporter, mRNA; actives raise or lower the signal
How it was run: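 Gain- or loss-of-signal endpoint, fitted bidirectionally with DMSO as negative control. Based on reporter mRNA from transfected HepG2 cells harvested 24 h post-treatment and quantified via RT-PCR and capillary electrophoresis.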

[4] = molecular target: Transcription factor Sp1 (Homo sapiens) (UniProt P08047); test: ATG_Sp1_CIS: Attagene CIS-FACTORIAL HepG2 Assay for human Specificity Protein 1 (Sp1) (AID 2282961); details: HepG2 Sp1 cis-reporter transcription, actives raise or lower the signal
Chain of Transcription factor Sp1 (Homo sapiens) (P08047 whole entry, looked up, the tested form may be a part): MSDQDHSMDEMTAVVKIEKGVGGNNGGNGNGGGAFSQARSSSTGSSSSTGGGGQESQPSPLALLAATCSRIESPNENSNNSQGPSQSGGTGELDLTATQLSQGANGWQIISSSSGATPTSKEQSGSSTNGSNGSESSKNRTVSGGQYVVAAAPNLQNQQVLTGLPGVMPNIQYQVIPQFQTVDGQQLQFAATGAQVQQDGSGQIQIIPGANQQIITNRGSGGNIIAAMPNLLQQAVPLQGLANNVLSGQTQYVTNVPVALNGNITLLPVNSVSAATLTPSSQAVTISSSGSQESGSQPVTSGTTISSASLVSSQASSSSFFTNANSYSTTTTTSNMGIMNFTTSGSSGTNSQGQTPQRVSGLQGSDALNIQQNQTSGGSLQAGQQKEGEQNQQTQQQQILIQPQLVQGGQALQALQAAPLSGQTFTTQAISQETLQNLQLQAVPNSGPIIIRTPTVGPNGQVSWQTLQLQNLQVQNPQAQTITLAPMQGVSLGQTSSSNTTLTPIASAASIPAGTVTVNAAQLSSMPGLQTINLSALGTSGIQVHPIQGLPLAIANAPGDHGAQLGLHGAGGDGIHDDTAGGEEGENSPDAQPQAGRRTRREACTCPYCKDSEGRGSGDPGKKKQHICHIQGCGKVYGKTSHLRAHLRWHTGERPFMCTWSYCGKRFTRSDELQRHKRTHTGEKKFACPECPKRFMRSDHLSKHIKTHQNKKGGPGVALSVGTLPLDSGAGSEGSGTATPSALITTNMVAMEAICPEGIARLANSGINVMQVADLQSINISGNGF
How it was run: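 Endpoint reflects endogenous Sp1 transcriptional activity, not an exogenous fusion protein: HepG2 cells with transfected cis-regulated reporters, 24 h dosing, RT-PCR/capillary electrophoresis mRNA read-out, DMSO-normalised bidirectional fit.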

[5] = ATG_SREBP_CIS: Attagene CIS-FACTORIAL HepG2 Assay for human Sterol Regulatory Element Binding (SREBP) (AID 2282962); details: HepG2 Attagene cis-factorial SREBP reporter, mRNA; actives raise or lower the signal
How it was run: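 Endogenous factor activity is measured in HepG2 through multiplexed reporter units under cis-element control. Following a 24 h incubation, reporter transcripts are reverse-transcribed, PCR-amplified and sized by capillary electrophoresis; activity is fitted in both directions relative to DMSO.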

[6] = molecular target: Signal transducer and activator of transcription 3 (Homo sapiens) (UniProt P40763); test: ATG_STAT3_CIS: Attagene CIS-FACTORIAL HepG2 Assay for human Signal Transducer and Activator of Transcription 3 (STAT3) (AID 2282963); details: HepG2, Attagene cis-factorial STAT3 reporter transcription; actives raise or lower the signal
Chain of Signal transducer and activator of transcription 3 (Homo sapiens) (P40763 whole entry, looked up): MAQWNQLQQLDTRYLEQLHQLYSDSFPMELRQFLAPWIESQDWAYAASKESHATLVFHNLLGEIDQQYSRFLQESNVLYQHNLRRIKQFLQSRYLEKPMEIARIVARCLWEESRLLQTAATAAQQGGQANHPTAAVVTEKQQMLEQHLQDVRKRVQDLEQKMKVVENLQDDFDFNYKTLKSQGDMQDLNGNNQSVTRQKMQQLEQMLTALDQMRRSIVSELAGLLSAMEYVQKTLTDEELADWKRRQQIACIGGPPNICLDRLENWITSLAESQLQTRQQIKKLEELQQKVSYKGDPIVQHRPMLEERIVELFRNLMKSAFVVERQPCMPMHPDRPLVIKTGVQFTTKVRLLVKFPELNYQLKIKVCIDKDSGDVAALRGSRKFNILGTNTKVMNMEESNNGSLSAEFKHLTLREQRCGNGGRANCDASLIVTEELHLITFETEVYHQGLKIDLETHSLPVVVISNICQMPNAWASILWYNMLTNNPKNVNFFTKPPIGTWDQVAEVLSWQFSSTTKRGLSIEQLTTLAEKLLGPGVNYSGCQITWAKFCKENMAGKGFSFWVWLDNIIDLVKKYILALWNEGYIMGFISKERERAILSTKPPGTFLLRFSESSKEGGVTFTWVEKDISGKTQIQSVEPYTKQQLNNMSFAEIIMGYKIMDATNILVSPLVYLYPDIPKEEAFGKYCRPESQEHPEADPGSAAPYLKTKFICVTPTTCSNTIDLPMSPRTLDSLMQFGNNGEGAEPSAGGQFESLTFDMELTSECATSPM
How it was run: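 Readout is reporter transcript quantified by RT-PCR and capillary electrophoresis, with 6-FAM primer extension and HpaI digestion. Total RNA is taken 24 h after dosing transiently transfected HepG2 carrying cis-regulated reporter units. Bidirectional fit against DMSO.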

[7] = ATG_TA_CIS: Attagene CIS-FACTORIAL HepG2 Assay for human TA Basal Promoter (AID 2282964); details: HepG2 Attagene CIS-factorial TA basal promoter reporter; actives raise or lower the signal
How it was run: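 Background-control readout: TA basal promoter reporter mRNA, fitted in both directions relative to DMSO. Measured by RT-PCR and capillary electrophoresis 24 hours after treating HepG2 human liver cells transiently carrying multiplexed cis-regulated reporter constructs.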

[8] = ATG_TCF_b_cat_CIS: Attagene CIS-FACTORIAL HepG2 Assay for human T-Cell-Factor with beta-catenin (TCF/b-cat) (AID 2282965); details: HepG2 TCF/beta-catenin cis-reporter transcription, actives raise or lower the signal
How it was run: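 Endogenous TCF/LEF activity read as reporter transcript level via RT-PCR and capillary electrophoresis fluorescence in transfected HepG2, 24 h exposure; gain or loss of signal fitted against DMSO controls.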

[9] = ATG_TAL_CIS: Attagene CIS-FACTORIAL HepG2 Assay for human TAL Basal Promoter (AID 2282966); details: HepG2 Attagene cis-factorial TAL promoter reporter; actives raise or lower the signal;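 note: background control endpoint measuring basal TAL promoter reporter mRNA not a specific factor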
How it was run: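 Human hepatoma HepG2 cells, transfected with promoter-regulated reporter units, were treated 24 h. Reporter transcript levels, measured through RT-PCR and capillary electrophoresis, were fitted for gain or loss relative to DMSO.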

[10] = ATG_TGFb_CIS: Attagene CIS-FACTORIAL HepG2 Assay for human Transforming Growth Factor (TGF) (AID 2282967); details: HepG2 Attagene CIS TGFb reporter, mRNA transcription; actives raise or lower the signal
How it was run: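 Endogenous TGFB1-linked transcription factor activity read as reporter mRNA via RT-PCR and capillary electrophoresis, 24 h after dosing transiently transfected HepG2 cells. Gain or loss of signal fitted relative to DMSO.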

[11] = ATG_VDRE_CIS: Attagene CIS-FACTORIAL HepG2 Assay for human Vitamin D Receptor Element (VDRE) (AID 2282968); details: HepG2 VDRE cis-reporter transcription, actives raise or lower the signal
How it was run: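 Readout is VDRE-driven reporter mRNA reflecting endogenous factor activity in human HepG2 cells, sampled 24 h post-dose. Quantification used labelled RT-PCR products separated by capillary electrophoresis; bidirectional analysis relative to DMSO.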

[12] = molecular target: X-box-binding protein 1 (Homo sapiens) (UniProt P17861); test: ATG_Xbp1_CIS: Attagene CIS-FACTORIAL HepG2 Assay for human X-box Binding Protein 1 (XBP1) (AID 2282972); details: HepG2 XBP1 cis-element reporter, Attagene multiplex; actives raise or lower the signal
Chain of X-box-binding protein 1 (Homo sapiens) (P17861 whole entry, looked up): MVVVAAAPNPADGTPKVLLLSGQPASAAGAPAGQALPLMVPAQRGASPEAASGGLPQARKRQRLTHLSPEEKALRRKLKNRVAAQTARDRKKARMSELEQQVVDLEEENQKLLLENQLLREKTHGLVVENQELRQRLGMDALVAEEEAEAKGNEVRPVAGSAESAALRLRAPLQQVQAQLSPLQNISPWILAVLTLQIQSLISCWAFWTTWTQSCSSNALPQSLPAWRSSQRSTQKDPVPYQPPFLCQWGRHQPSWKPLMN
How it was run: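 Multiplexed cis-reporter readout in transfected HepG2 liver cells. Exposure lasted 24 hours. Activity in either direction was fitted against DMSO as negative control and baseline.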

[13] = ATG_GAL4_TRANS: Attagene TRANS-FACTORIAL HepG2 Assay for GAL4 (Internal Marker) (AID 2282976; active = hit-call score of the fitted dose curve at least 0.9, where 1 is the maximum); details: HepG2 Attagene TRANS GAL4 internal marker reporter
How it was run: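 Liver HepG2 line bearing multiplexed GAL4-UAS reporter constructs; 24 h chemical treatment. Transcripts were quantified as fluorescent fragments on capillary electrophoresis after RT-PCR and HpaI cut, with activity fitted upward from DMSO.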

[14] = ATG_PPRE_CIS: Attagene CIS-FACTORIAL HepG2 Assay for human Peroxisome Proliferator-activated Response Element (PPRE) (AID 2282958); details: HepG2 PPRE cis-element reporter, Attagene transcription factor profiling; actives raise or lower the signal
How it was run: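 Measured endpoint: PPRE-controlled reporter mRNA, detected by RT-PCR and capillary electrophoresis fluorescence, from transiently transfected HepG2 cells 24 h after dosing. Curves fitted in both directions using DMSO baseline.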

[15] = ATG_M_19_TRANS: Attagene TRANS-FACTORIAL HepG2 Assay for M19 Transcription Factor (Internal Marker) (AID 2282974; active = hit-call score of the fitted dose curve at least 0.9, where 1 is the maximum); details: HepG2 Attagene TRANS-FACTORIAL M19 internal marker reporter
How it was run: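 Using RT-PCR and capillary electrophoresis, reporter mRNA from transiently transfected human HepG2 cells was quantified following 24 h exposure; activity was fitted in the positive direction against DMSO.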

[16] = molecular target: Nuclear receptor subfamily 1 group I member 3 (Homo sapiens) (UniProt Q14994); test: ATG_CAR_TRANS: Attagene TRANS-FACTORIAL HepG2 Assay for human Constitutive Androstane Receptor (CAR) (AID 2282969; active = hit-call score of the fitted dose curve at least 0.9, where 1 is the maximum;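 note: activators raise reporter mRNA above DMSO so AC50 marks induction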); details: HepG2 Attagene TRANS-FACTORIAL CAR reporter
Chain of Nuclear receptor subfamily 1 group I member 3 (Homo sapiens) (Q14994 whole entry, looked up, the tested form may be a part): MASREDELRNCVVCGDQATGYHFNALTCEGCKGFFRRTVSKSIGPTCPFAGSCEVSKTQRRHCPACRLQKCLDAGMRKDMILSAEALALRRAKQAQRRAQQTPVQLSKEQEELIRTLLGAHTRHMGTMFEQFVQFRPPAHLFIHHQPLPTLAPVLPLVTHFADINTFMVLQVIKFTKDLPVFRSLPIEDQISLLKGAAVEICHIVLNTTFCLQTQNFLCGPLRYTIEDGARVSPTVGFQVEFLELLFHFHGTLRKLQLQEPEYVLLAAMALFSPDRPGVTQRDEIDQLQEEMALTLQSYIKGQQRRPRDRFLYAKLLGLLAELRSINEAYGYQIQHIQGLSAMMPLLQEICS
How it was run: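 Signal is reporter mRNA induction relative to DMSO, measured 24 h after dosing by RT-PCR with fluorescent primer extension and capillary electrophoresis. Human HepG2 liver cells carried transiently transfected chimeric NR-Gal4/GAL4-UAS reporter constructs.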

[17] = molecular target: Steroid hormone receptor ERR1 (Homo sapiens) (UniProt P11474); test: ATG_ERRa_TRANS: Attagene TRANS-FACTORIAL HepG2 Assay for human Estrogen-Related Receptor alpha (ERRa) (AID 2282971; active = hit-call score of the fitted dose curve at least 0.9, where 1 is the maximum); details: HepG2 Attagene TRANS reporter, ERRa transactivation
Chain of Steroid hormone receptor ERR1 (Homo sapiens) (P11474 whole entry, looked up, the tested form may be a part): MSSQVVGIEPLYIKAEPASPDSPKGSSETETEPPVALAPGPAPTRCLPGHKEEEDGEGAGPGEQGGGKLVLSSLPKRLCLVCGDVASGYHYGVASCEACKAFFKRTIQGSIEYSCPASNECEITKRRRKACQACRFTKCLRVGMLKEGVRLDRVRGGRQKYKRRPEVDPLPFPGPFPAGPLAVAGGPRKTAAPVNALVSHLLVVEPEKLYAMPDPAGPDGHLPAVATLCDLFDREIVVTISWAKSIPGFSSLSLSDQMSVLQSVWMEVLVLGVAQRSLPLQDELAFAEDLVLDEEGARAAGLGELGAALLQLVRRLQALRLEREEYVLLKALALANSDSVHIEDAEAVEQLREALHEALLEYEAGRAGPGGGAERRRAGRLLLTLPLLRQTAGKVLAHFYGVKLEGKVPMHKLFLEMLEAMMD
How it was run: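 Signal gain relative to DMSO for an ERRa-Gal4 chimeric receptor, read as reporter mRNA by RT-PCR/capillary electrophoresis. Human HepG2 liver cells, transient multiplex reporter transfection, 24 h chemical exposure.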

[18] = molecular target: Estrogen receptor (Homo sapiens) (UniProt P03372); test: ATG_ERa_TRANS: Attagene TRANS-FACTORIAL HepG2 Assay for human Estrogen Receptor alpha (ERa) (AID 2282970; active = hit-call score of the fitted dose curve at least 0.9, where 1 is the maximum); details: HepG2 Attagene TRANS ERa GAL4 reporter, mRNA
Chain of Estrogen receptor (Homo sapiens) (P03372 whole entry, looked up, the tested form may be a part): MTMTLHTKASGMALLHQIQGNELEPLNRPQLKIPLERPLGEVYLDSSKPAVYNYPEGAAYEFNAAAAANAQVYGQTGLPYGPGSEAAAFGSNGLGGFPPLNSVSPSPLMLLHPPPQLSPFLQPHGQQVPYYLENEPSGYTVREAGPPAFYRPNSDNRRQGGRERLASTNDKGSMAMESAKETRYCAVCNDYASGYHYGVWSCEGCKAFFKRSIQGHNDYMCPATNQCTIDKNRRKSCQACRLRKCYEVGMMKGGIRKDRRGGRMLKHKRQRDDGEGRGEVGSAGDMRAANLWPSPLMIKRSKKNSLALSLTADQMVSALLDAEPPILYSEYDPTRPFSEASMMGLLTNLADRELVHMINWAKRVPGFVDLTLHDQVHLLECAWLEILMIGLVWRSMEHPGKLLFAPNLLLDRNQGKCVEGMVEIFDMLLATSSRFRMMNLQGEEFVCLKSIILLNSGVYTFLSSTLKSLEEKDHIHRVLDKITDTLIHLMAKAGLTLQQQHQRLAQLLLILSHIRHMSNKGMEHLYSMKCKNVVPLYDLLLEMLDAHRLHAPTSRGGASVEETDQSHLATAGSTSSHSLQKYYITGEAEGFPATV
How it was run: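 Signal derives from fluorescence of labelled reporter PCR fragments separated by capillary electrophoresis. HepG2 cells transiently carrying multiple GAL4-UAS reporter units were treated 24 hours, and induction above DMSO baseline was fitted as activity.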

[19] = molecular target: Estrogen-related receptor gamma (Homo sapiens) (UniProt P62508); test: ATG_ERRg_TRANS: Attagene TRANS-FACTORIAL HepG2 Assay for human Estrogen-Related Receptor gamma (ERRg) (AID 2282977; active = hit-call score of the fitted dose curve at least 0.9, where 1 is the maximum;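 note: hits increase reporter signal over DMSO so potencies reflect activators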); details: HepG2 Attagene TRANS reporter, ERRg transactivation
Chain of Estrogen-related receptor gamma (Homo sapiens) (P62508 whole entry, looked up, the tested form may be a part): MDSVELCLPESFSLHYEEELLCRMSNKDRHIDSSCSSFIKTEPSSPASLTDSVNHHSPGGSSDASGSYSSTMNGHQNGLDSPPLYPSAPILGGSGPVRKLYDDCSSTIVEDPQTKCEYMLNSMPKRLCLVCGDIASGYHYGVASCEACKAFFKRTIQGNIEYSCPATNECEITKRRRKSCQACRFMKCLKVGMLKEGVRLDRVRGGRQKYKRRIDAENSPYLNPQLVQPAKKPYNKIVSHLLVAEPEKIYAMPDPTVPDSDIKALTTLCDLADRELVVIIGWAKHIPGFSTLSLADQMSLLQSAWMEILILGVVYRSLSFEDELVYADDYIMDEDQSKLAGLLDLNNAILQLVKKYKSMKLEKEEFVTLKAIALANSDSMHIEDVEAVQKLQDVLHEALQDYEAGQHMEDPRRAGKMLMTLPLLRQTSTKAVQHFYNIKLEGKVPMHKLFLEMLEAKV
How it was run: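 Exogenous NR-Gal4 chimera activity measured as reporter transcript induction after 24 h in transiently transfected HepG2 cells. RNA reverse-transcribed, PCR-amplified, 6-FAM-labelled and resolved by capillary electrophoresis; increase over DMSO baseline.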

Measured: AC50

OCC(O)c1ccccc1 (stereo not given)
not listed: [14] | [15] | [16] | [17] | [18] | [19]
inactive: all other assays above

NCCNc1cccc2ccccc12
active: [1] 100 µM | [14] 99.2 µM | [8] 49.8 µM | [11] 155 µM | [12] 161 µM
inactive: [4] | [6] | [9] | [10]

OCc1ccc(Cl)cc1Cl
not listed: [15] | [16] | [17] | [18] | [19]
inactive: all other assays above

CCCCCCCCCCCCS(=O)(=O)Cl
not listed: [13] | [14] | [16] | [17] | [18] | [19]
inactive: all other assays above

C=CCOC(=O)CCCCCC
active: [10] 0.0799 µM
not listed: [7] | [13] | [17] | [18] | [19]
inactive: all other assays above

O=C1NC2NC(=O)NC2N1 (stereo not given)
not listed: [16] | [17] | [18] | [19]
inactive: all other assays above

FC(F)(F)COCC(F)(F)F
not listed: [2] | [10] | [18] | [19]
inactive: all other assays above

CCNCCO
inactive: [1] | [14] | [3] | [4] | [5] | [6] | [7] | [9] | [11]

CCCCCCCCCCCC(=O)OCC(O)CO (stereo not given)
inactive: [1] | [2] | [3] | [6] | [7] | [8] | [9] | [11] | [18] | [13]
active: [5] 100 µM

CCC(C)c1cc([N+](=O)[O-])cc([N+](=O)[O-])c1OC(=O)OC(C)C (stereo not given)
active: [1] 25.9 µM | [3] 25.3 µM | [5] 25.1 µM | [6] 100 µM | [11] 0.705 µM | [12] 24.3 µM
not listed: [7] | [10] | [13] | [18]
inactive: all other assays above

CC1=NN(c2ccc(S(=O)(=O)O)cc2)C(=O)C1
not listed: [14] | [16] | [17] | [18] | [19]
inactive: all other assays above

CCCCCCOC(=O)CCC
not listed: [8] | [13] | [17] | [18] | [19]
inactive: all other assays above

Cc1cccc(Nc2ccccc2)c1
active: [1] 120 µM | [4] 127 µM | [11] 58.2 µM | [12] 133 µM
inactive: [14] | [2] | [3] | [6] | [7] | [8] | [9] | [10]

Cc1ccc(OC(=O)c2ccccc2O)cc1
not listed: [13] | [16] | [17] | [18]
inactive: all other assays above

CCCC[O][Al]([O]CCCC)[O]CCCC
not listed: [2] | [13] | [15] | [16] | [17] | [18] | [19]
inactive: all other assays above
